In assay [1] the target is Lysosomal acid glucosylceramidase (Homo sapiens) (UniProt P04062). Briefly: Glucocerebrosidase-p2 (AID 348; in the data active = potency below about 10 µM; note: potency is the fitted concentration of half-maximal effect). The following applies: purified GBA, blue fluorogenic substrate, 40 min. The method, boiled down: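 Compounds titrated from 0.6 nM upwards against 0.2 nM enzyme in pH 5.9 citric acid/KH2PO4, taurocholate, tween-20; blue fluorogenic substrate 80 uM, 40 min room temperature, stopped and read Ex 365/Em 440 for AC50.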

A short description of assay [2]: AP1 Signaling Pathway (AID 357).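 Note: ME-180 reporter cells stimulated with EGF at its EC50 level; % is set by controls: 0 for no effect and ±100 for the full control effect.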 The following applies: ME-180 AP-1-bla reporter, EGF-induced, beta-lactamase ratio, 5 h; series mostly up to 17.2 µM. The method, boiled down:
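Read-out was the 460nm/530nm emission ratio (excitation 405nm) after CCF4 loading for 2.5 hours at room temperature. Cells carried an AP-1-driven beta-lactamase reporter, were stimulated with EC50 EGF plus compound for 5 hours, and AC50 values came from titrations.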

Assay [3] addresses Cytochrome P450 1A2 (Homo sapiens) (UniProt P05177). The experiment in a line: p450-cyp1a2 (AID 410; calls by dose curve; note: potency is the fitted concentration of half-maximal effect;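 for activity change, negative = inhibition: -100% = full effect of reference inhibitor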). The conditions noted are these: recombinant CYP1A2, luciferin-ME demethylation, luminescence; series mostly up to 25.6 µM. The method in brief:
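20nM CYP1A2 with 100uM Luciferin-ME (at Km) in 100mM KPO4; compound preincubated 10 min, NADPH regeneration added, 60 min at room temperature. Luciferin quantified by luminescence after detection reagent; normalized to 57 uM furafylline.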

A short description of assay [4]: NFAT Signaling Pathway (AID 444).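 Note: carbachol stimulus at about its EC50 of 1 µM final; % is set by controls: 0 for no effect and ±100 for the full control effect.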 The following applies: Jurkat NFAT-bla M1, carbachol, beta-lactamase ratio, 5 h; series mostly up to 17.2 µM. The method, boiled down:
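Read-out: CCF4 FRET ratio (460 nm/530 nm) after 1 h RT dye loading, used for %activity and AC50 from titration series. Cells: Jurkat NFAT-β-lactamase/M1 line, treated with compound plus 1 uM carbachol for 5 h, 37 °C.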

Assay [5] deals with Glucocorticoid receptor (Homo sapiens) (UniProt P04150). Briefly: GR-GFP Redistribution (AID 450;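 active = compounds whose dose series gives a full or clear partial fitted curve of increased nuclear translocation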; note: potency is the fitted concentration of half-maximal effect). The conditions noted are these: U2OS GR-GFP nuclear translocation, laser cytometry, 2 h.
The target is the same in assay [6]. Briefly: GR-EFC Redistribution (AID 451; calls by dose curve; note: potency is the fitted concentration of half-maximal effect). The following applies: CHO-K1 GR-EFC translocation, beta-gal luminescence, 2 h. The method, boiled down:
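Translocation of GR-ED fusion to nuclear EA restores b-gal, read by luminescence after 1 h room-temperature detection. Engineered CHO-K1 biosensor cells, 1,000/well, exposed 2 h at 37 C to titrations up to 46 uM final.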

Assay [7] has as its target Mitogen-activated protein kinase 10 (Mus musculus) (UniProt Q61831). Briefly: JNK3 AlphaScreen Assay (AID 530).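 Note: kinase came from lysate of stimulated human HepG2 cells; signal reports phosphorylation of biotinylated GST-cJun 1-79 at Ser73 with 10 µM ATP; % is set by controls: 0 for no effect and ±100 for the full control effect.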 The conditions noted are these: JNK3 lysate, c-Jun phosphorylation; series mostly up to 25.6 µM. The method, boiled down:
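Compound titrations were preincubated 15 minutes at room temperature with substrate, antibody and pre-activated JNK3-containing HepG2 lysate. Reactions were started with 10 uM ATP and stopped with EDTA-containing bead buffer for AlphaScreen detection.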
For orientation: Bead proximity is the source of the signal in Alpha formats.

Assay [8] can be described thus: Stat Signaling Pathway (AID 446).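 Note: ME-180 cervical cancer cells given 40 pM IL-6 alongside compound; SIE-controlled beta-lactamase reporter measured as 460/530 nm FRET emission ratio; % is set by controls: 0 for no effect and ±100 for the full control effect.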 The following applies: ME-180 SIE beta-lactamase reporter, IL-6 stimulated, 5 h; series mostly up to 17.2 µM. The method, boiled down: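 ME-180 SIE-bla cells; overnight plating; cpd + IL-6 40 pM, 5 h, 37 C; LiveBLAzer 2.5 h RT; 460/530 nm emission ratio. Normalized to 300 pM IL-6 and 125 nM JAK inhibitor controls.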
Assay [9] is described as follows: Cell Viability - BJ (AID 421; calls by dose curve;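 note: potency is the fitted concentration of half-maximal effect; cells exposed to compound for 40 hours at 37 °C before readout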). The following applies: BJ fibroblast viability, qHTS. The method in brief:
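Luminescent ATP signal (CellTiter-Glo, 20 min at room temperature) served as the read-out of viable BJ cells after 40 hours of compound treatment. Responses were scaled between DMSO and 100 uM tamoxifen, and AC50 values were obtained by Hill modeling.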
On the technique in general: In qHTS, concentration-response curves come from the screen itself.

Assay [10] can be described thus: Cell Viability - Jurkat (AID 426;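 active = dose-dependent loss of cell ATP signal giving a full or clear fitted curve, ranked by lower potency value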; note: potency is the fitted concentration of half-maximal effect). The conditions noted are these: qHTS. The method, boiled down:
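Jurkat (Clone E6-1) cells, 5000/well in complete medium, exposed to compounds for 40 hr at 37C; intracellular ATP measured by CellTiter-Glo luminescence after 20 min at room temperature. AC50 from Hill fits.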

Assay [11] in a line: Cell Viability - Hek293 (AID 427;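 active = compounds whose dose-response curve shows a full or clear partial loss of cell viability, called from curve shape rather than a numeric limit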;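 note: potency is the fitted concentration of half-maximal effect; cells exposed to compound for 40 hours at 37 °C before reading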). The following applies: qHTS. The method, boiled down: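 Luminescent ATP read-out (CellTiter-Glo, 20 min RT) after 40 hr compound exposure at 37 °C in complete medium. Signal normalized to DMSO (basal) and 100 uM tamoxifen (100% inhibition); concentration-response fitted with the standard Hill equation to give AC50.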
The nature of assay [12]: Cell Viability - HepG2 (AID 433; calls by dose curve;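 note: potency is the fitted concentration of half-maximal effect; potency for ATP loss meaning cytotoxicity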). The conditions noted are these: qHTS. The method, boiled down:
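HepG2 hepatocellular carcinoma cells (1500/well) were treated with compounds for 40 h at 37 °C in complete medium; intracellular ATP was read by CellTiter-Glo luminescence. Data were normalized to DMSO and 100 uM tamoxifen, and AC50 came from Hill fits.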

Assay [13] is described as follows: Cell Viability - MRC5 (AID 434; calls by dose curve;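 note: potency is the fitted concentration of half-maximal effect; potency reflects cytotoxicity seen as loss of intracellular ATP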). The conditions noted are these: MRC5 lung fibroblast viability, qHTS. The method, boiled down:
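qHTS cytotoxicity in human lung fibroblast MRC5 cells; 40 hr treatment, 37 °C; cellular ATP by luciferase luminescence; DMSO = 0%, 100 uM tamoxifen = 100% inhibition; Hill-fit AC50.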

The nature of assay [14]: Cell Viability - SK-N-SH (AID 435; calls by dose curve;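 note: potency is the fitted concentration of half-maximal effect; compound exposure lasted 40 h at 37 °C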). The following applies: SK-N-SH neuroblastoma cell viability qHTS. The method in brief:
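SK-N-SH human neuroblastoma cells (1500/well) were exposed to compounds in complete medium for 40 h at 37 °C, and intracellular ATP was then measured by CellTiter-Glo luminescence. AC50 was taken from Hill fits, normalized to DMSO and 100 uM tamoxifen.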

Assay [15] can be described thus: Cell Viability - N2a (AID 540; active = well fitted curve in the direction sought with a large enough effect; an effect the other way counts as inactive or inconclusive;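 note: plate controls were DMSO alone for no effect and tamoxifen control for full effect; nearly all actives have a fitted effect of over 45% in size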). The following applies: N2a mouse neuroblastoma cell viability; series mostly up to 92.2 µM. The method in brief: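 Mouse neuroblastoma N2a cells, 1500/well, exposed to compounds 40 h at 37 °C in complete medium. Viability measured as cellular ATP by CellTiter-Glo luminescence; AC50 from Hill fits of concentration-response.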
Assay [16] can be described thus: Cell Viability - HUV-EC-C (AID 542; active = well fitted curve in the direction sought with a large enough effect; an effect the other way counts as inactive or inconclusive; note: % is set by controls: 0 for no effect and ±100 for the full control effect; nearly all actives have a fitted effect of over 35% in size). The conditions noted are these: HUV-EC-C endothelial cell viability, qHTS; series mostly up to 92.2 µM. The method, boiled down:
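HUV-EC-C human vascular endothelial cells, 1000/well, exposed to compound for 40 hr at 37 °C in complete medium. Intracellular ATP was read by CellTiter-Glo luminescence. AC50 came from Hill-equation fits of concentration-response data.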

Assay [17] in a line: Cell Viability - H-4-II-E (AID 543; active = well fitted curve in the direction sought with a large enough effect; an effect the other way counts as inactive or inconclusive; note: % is set by controls: 0 for no effect and ±100 for the full control effect; nearly all actives have a fitted effect of over 35% in size). The following applies: H-4-II-E rat hepatoma viability; series mostly up to 92.2 µM. The method in brief:
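Rat hepatoma H-4-II-E cells, 1500 per well, treated 40 h at 37 °C in complete medium. Cellular ATP read by CellTiter-Glo luminescence; AC50 from Hill fits of concentration-response.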

A short description of assay [18]: Cell Viability - SH-SY5Y (AID 544; active = well fitted curve in the direction sought with a large enough effect; an effect the other way counts as inactive or inconclusive;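 note: 0% = DMSO alone and -100% = 100 µM tamoxifen; nearly all actives have a fitted effect of over 55% in size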). The conditions noted are these: SH-SY5Y neuroblastoma cell viability; series mostly up to 92.2 µM. The method, boiled down:
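SH-SY5Y human neuroblastoma cells (1500/well) incubated 5 h, then compound-treated 40 h at 37 °C in complete medium. Viability read as intracellular ATP by CellTiter-Glo luminescence after 20 min; AC50 from Hill-equation fits of qHTS concentration-response.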

The nature of assay [19]: Cell Viability - Renal Proximal Tubule (AID 545; active = well fitted curve in the direction sought with a large enough effect; an effect the other way counts as inactive or inconclusive;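 note: 0% = DMSO only and -100% = 100 µM tamoxifen; nearly all actives have a fitted effect of over 40% in size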). The following applies: renal proximal tubule cells viability, primary cells of rat origin; series mostly up to 91.7 µM. The method in brief:
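Primary rat renal proximal tubule cells (1000/well) were treated with compounds for 40 hr at 37 °C in complete medium. Intracellular ATP was measured by CellTiter-Glo luminescence, and AC50 values came from Hill-equation fits of concentration-response data.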

A short description of assay [20]: Cell Viability - Mesenchymal (AID 546; active = well fitted curve in the direction sought with a large enough effect; an effect the other way counts as inactive or inconclusive;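 note: cells exposed to compound for 40 hours before reading; 0% = DMSO only and -100% = 100 µM tamoxifen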). The conditions noted are these: mesenchymal cells viability, qHTS; series mostly up to 91.7 µM. The method in brief: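 AC50 values reflect the drop in intracellular ATP in a human kidney mesenchymal line derived from normal glomeruli. Treatment lasts 40 hr at 37 °C in complete medium, and the signal comes from CellTiter-Glo luminescence.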

Values without a mark were called inactive. Results filed as inconclusive are left out. The source made the active and inactive calls. Unless noted, calls come from the whole dose curve; as a rule, active = well fitted curve in either direction with a large enough effect (not every such curve was filed as active); inconclusive = small, poorly fitted or top-dose-only effect, or another doubt; inactive = flat fitted curve, though single readings scatter.

Glucocorticoid receptor (Homo sapiens), sequence (P04150 whole entry, looked up): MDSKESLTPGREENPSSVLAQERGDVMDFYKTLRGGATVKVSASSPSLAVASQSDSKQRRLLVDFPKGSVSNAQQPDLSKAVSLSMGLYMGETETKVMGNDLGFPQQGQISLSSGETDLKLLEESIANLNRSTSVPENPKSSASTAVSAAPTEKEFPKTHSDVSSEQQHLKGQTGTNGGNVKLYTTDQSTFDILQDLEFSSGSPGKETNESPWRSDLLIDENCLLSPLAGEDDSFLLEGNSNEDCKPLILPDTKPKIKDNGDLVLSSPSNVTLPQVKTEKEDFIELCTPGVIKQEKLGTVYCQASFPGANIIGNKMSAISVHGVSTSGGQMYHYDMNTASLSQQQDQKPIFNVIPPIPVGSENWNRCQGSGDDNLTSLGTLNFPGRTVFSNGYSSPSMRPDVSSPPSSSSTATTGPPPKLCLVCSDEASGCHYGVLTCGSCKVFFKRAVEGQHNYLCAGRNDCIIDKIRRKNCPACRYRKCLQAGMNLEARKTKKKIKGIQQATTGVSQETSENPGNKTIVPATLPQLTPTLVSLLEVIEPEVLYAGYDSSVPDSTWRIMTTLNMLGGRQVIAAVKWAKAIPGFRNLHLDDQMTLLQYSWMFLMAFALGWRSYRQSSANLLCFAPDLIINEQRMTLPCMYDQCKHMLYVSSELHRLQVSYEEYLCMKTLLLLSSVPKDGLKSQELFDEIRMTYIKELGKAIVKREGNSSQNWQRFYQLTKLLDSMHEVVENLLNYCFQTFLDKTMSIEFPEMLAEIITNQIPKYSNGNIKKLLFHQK
Cytochrome P450 1A2 (Homo sapiens), sequence (P05177 whole entry, looked up): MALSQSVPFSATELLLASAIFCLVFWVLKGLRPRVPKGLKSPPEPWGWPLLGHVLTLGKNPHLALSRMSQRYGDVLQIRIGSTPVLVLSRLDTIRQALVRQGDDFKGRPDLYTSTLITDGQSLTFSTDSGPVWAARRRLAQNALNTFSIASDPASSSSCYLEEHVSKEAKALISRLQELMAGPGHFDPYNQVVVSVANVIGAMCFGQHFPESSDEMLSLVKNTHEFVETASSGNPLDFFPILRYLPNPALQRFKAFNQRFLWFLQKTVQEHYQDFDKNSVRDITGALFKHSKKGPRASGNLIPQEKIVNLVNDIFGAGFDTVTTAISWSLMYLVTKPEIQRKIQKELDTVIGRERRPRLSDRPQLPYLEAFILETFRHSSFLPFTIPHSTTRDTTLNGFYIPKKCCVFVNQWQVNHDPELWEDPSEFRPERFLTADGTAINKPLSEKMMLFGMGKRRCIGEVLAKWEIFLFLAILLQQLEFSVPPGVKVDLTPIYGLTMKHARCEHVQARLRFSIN
Lysosomal acid glucosylceramidase (Homo sapiens), sequence (P04062 whole entry, looked up): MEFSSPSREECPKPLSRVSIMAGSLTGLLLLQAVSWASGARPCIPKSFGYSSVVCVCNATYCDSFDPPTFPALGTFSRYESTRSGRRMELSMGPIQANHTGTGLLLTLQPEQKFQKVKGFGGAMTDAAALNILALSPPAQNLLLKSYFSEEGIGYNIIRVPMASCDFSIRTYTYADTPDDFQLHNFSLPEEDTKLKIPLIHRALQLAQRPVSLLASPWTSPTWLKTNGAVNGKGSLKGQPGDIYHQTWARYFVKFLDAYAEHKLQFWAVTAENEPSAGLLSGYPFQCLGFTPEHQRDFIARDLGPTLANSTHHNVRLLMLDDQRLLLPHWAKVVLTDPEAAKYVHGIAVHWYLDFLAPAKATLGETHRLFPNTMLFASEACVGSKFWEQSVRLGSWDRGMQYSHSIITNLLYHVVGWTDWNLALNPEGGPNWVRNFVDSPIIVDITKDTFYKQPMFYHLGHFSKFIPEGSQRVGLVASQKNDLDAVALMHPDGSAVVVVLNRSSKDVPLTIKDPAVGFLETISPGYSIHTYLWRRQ

Take `O=S(=O)(O)c1ccc2cc(N=Nc3cc(S(=O)(=O)O)c4cccnc4c3O)ccc2c1`: the Potency in assay [1] was more than 11.4 µM; in [5], more than 46 µM; in assay [6], more than 9.22 µM. For the same compound, the outcome in assay [2] and in [4] was inactive. Further, the activity change, negative = inhibition in assay [3] is -18.8% [at 2.29 µM]. The Potency result in assay [7] is “inactive”.

Turning to `NC(=O)c1nnn(Cc2cc(Cl)c(C(=O)c3ccc(Cl)cc3)c(Cl)c2)c1N`, the Potency in [1] was more than 11.4 µM; in assay [5], more than 46 µM; in assay [6] it was more than 9.22 µM. Moreover, the result in assay [2], in assay [4] and in assay [8] was inactive. Also, in [3], the activity change, negative = inhibition is -2.2% [at 2.29 µM]. In addition, the Potency result in assay [7] is “inactive”.

`C[C@@H]1C[C@H]2[C@@H]3CCC4=CC(=O)C=C[C@]4(C)[C@@]3(F)[C@@H](O)C[C@]2(C)[C@@]1(O)C(=O)CO`: the Potency in assay [9], in assay [10], in assay [11], in assay [12], in assay [13] and in [14] was more than 92 µM in each case. Further, the compound was classed as inactive in assay [15], in assay [16], in [17], in assay [18], in assay [19] and in [20].

Regarding `CN[C@H]1[C@@H](O[C@@H]2[C@H](O[C@@H]3[C@@H](O)[C@@H](O)[C@@H](N=C(N)N)[C@@H](O)[C@@H]3N=C(N)N)O[C@H](C)[C@@]2(O)C=O)O[C@@H](CO)[C@@H](O)[C@H]1O`, the outcome in assay [2], in [4] and in [8] was inactive. For the same compound, the Potency result in assay [3] and in assay [7] was “inactive” each time. Also, the Potency in assay [5] and in assay [6] was more than 20.6 µM each time.

In the case of `CN1CCN2c3ncccc3Cc3ccccc3C2C1` (stereo not given), the Potency in assay [5] and in assay [6] was more than 46 µM each time. Besides, in [7], the Potency result is “inactive”.

For the compound `CC(NCCc1ccc(O)cc1)C(O)c1ccc(O)cc1` (stereo not given), the outcome in assay [2] and in assay [8] was inactive. Further, the Potency in [5] was more than 20.6 µM.

On to `CCCCC[C@H](O)C=C[C@H]1[C@H](O)CC(=O)[C@H]1CCCCCCC(=O)O`, for which the Potency in assay [5] and in [6] was more than 46 µM in each case. Further, in assay [7], the Potency result is “inactive”.

In the case of `Cc1ccc(NC(=O)c2cccc(N(C)C)c2)cc1NC(=O)c1ccc(O)cc1`, the Potency in assay [3] was 1.26 µM (active); in [5], more than 46 µM; in assay [6], more than 46 µM. The Potency entry in [7] was “inactive”.

Regarding `CN(C)c1ccccc1CN1CCCN(Cc2ccccc2N(C)C)C1c1ccncc1`, the Potency was more than 11.4 µM in assay [1], more than 46 µM in [5] and more than 9.22 µM in assay [6]. Besides, the outcome in [2], in assay [4] and in assay [8] was inactive. Also, the Potency entry in [3] and in assay [7] was “inactive” in each case.

For the origin of these results see PubChem BioAssay (NCATS).
